This passage reports binding signal results from article PMC7862700, “An all-to-all approach to the identification of sequence-specific readers for epigenetic DNA modifications on cytosine”.

Assay in all cases: DAPPL (digital affinity profiling via proximity ligation, sequencing); 10 mM Tris-HCl pH 7.5, 50 mM NaCl, 1 mM DTT, 4% glycerol, room temperature, 30 min; GST-TFs on glutathione beads, 16-mer random dsDNA library, 0.1% formaldehyde crosslink after washing; high values mean tight binding
What all share (settings): protein: recombinant; tags: N-terminal GST; dsDNA, one strand shown

One experiment deals with T1, FLI1 (Homo sapiens, UniProt Q01543 1-452).
T1 sequence: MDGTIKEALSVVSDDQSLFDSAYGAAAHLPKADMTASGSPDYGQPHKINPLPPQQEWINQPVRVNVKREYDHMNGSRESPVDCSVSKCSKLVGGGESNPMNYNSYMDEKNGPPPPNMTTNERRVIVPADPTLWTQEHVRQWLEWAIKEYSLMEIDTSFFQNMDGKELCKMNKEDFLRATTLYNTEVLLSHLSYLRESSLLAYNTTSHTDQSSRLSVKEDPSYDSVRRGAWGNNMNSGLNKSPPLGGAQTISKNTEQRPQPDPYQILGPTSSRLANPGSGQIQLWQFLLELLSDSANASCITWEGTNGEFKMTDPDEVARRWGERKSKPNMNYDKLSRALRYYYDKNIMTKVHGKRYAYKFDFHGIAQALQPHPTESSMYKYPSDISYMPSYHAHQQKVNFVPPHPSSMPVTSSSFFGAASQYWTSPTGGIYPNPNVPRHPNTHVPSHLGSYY
An outline of the steps:
(§1)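 Binding signal is each hexamer's read frequency for a factor divided by its frequency in the tag-only sample. The factors were GST-fused human transcription factors from yeast, captured on glutathione beads, DNA-barcoded and pooled with that sample. Pools were incubated with 200 nmole of a random double-stranded 16-mer DNA library in Tris/NaCl/DTT/glycerol buffer at room temperature for 30 min, then washed, crosslinked with 0.1% formaldehyde, proximity-ligated with BsaI/T4 ligase (1 h, 37 °C), PCR-amplified and sequenced on an Illumina NextSeq500.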

The target of another experiment is T2, ELK1 (Homo sapiens, UniProt P19419 1-428).
T2 sequence: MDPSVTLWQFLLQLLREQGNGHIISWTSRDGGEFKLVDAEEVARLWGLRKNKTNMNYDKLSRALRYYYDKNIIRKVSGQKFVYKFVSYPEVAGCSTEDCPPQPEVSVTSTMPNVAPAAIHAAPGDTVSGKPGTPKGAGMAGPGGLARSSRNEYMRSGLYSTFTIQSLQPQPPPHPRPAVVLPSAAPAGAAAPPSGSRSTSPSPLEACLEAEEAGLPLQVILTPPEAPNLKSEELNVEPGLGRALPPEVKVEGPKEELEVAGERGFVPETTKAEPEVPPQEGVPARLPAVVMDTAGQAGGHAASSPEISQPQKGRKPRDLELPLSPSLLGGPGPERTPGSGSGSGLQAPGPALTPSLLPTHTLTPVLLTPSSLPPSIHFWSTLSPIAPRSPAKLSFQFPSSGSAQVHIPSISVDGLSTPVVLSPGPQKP
An outline of the steps:
as §1

For the next experiment, the target named is T3, GABPA (Homo sapiens, UniProt Q06546 1-454).
T3 sequence: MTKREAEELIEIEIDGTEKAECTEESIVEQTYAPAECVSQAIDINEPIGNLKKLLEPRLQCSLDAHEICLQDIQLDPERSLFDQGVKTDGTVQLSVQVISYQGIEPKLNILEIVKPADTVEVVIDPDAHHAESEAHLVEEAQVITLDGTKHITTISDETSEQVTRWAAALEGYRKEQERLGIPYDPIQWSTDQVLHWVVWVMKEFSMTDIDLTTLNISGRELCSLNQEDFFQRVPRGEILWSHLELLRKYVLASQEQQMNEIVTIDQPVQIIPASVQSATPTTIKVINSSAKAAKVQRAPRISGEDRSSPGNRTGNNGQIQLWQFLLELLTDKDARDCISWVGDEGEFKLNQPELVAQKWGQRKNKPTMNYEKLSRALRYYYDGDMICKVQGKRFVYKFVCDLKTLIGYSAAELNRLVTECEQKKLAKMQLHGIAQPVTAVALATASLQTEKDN
Summed up: as §1

In another experiment the target is T4, ERG (Homo sapiens, UniProt P11308 1-479).
T4 sequence: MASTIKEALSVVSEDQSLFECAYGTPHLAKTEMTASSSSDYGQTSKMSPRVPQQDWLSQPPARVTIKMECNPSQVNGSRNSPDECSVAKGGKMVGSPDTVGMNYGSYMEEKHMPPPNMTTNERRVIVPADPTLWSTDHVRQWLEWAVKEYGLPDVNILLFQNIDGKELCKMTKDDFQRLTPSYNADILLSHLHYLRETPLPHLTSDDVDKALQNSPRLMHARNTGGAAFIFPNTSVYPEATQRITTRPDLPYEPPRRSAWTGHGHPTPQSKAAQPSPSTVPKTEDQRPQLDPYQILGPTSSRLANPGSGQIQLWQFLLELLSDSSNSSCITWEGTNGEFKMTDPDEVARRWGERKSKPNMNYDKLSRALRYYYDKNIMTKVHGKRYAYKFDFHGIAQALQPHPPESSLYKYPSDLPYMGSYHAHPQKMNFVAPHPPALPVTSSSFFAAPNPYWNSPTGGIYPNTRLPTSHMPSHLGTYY
An outline of the steps:
as §1

Another experiment concerns the target ELF1 (Homo sapiens, UniProt P32519 1-619). Summed up:
as §1

The target of another experiment is T5, EHF (Homo sapiens, UniProt Q9NZC4 1-300).
T5 sequence: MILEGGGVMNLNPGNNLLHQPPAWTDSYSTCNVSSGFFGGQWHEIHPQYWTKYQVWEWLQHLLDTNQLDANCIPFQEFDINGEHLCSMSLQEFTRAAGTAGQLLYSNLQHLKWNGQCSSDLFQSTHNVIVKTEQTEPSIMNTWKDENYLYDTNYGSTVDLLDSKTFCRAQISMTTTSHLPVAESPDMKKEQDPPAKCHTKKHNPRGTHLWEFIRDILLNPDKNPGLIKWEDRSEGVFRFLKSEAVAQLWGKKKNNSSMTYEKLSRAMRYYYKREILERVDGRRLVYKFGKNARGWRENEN
An outline of the steps:
as §1

The target of the next experiment is SPI1 (Homo sapiens, UniProt P17947 1-270). Summed up:
as §1

The target in another experiment is SPIB (Homo sapiens, UniProt Q01892 1-262). Summed up:
as §1

The target of another experiment is T6, ELK3 (Homo sapiens, UniProt P41970 1-407).
T6 sequence: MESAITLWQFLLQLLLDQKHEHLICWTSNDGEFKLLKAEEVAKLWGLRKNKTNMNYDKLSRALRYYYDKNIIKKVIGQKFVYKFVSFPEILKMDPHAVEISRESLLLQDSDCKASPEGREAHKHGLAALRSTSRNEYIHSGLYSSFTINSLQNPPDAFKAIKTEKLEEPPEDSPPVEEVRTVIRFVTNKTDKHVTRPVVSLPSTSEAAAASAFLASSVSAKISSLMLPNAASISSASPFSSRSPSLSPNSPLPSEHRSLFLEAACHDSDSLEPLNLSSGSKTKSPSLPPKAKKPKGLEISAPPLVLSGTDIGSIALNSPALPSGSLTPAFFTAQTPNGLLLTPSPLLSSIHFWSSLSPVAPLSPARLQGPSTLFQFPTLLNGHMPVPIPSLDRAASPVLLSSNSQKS
An outline of the steps:
as §1

ELF1, sequence (P32519 whole entry): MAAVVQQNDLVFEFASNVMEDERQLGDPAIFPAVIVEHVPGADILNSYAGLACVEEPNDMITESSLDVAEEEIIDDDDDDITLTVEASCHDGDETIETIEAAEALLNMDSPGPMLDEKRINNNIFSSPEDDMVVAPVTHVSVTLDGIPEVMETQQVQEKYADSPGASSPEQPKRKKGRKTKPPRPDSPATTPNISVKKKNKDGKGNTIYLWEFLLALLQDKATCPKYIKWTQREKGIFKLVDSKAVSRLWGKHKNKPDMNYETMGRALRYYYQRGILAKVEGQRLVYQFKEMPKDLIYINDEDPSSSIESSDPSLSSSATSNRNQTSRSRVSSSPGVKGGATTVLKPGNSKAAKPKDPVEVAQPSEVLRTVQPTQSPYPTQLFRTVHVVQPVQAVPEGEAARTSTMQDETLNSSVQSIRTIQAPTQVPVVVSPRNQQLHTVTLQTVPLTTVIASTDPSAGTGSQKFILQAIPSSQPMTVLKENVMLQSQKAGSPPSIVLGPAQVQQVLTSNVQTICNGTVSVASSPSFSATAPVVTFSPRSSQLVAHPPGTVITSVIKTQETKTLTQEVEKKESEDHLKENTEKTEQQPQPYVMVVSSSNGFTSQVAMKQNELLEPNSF
SPIB, sequence (Q01892 whole entry): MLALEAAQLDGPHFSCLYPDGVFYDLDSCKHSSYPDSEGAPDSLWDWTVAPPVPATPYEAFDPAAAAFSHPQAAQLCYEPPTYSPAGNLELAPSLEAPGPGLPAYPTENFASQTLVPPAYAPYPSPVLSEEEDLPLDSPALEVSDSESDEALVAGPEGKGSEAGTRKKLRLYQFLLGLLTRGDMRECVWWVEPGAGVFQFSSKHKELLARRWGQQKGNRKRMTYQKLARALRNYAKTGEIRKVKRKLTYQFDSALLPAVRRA

Turning to TTCTCT, the binding signal with FLI1 was 1.29 fold enrichment (6-mer frequency, TF over GST control); with ELK1 it was 1.3 fold enrichment (6-mer frequency, TF over GST control); with GABPA it was 1.27 fold enrichment (6-mer frequency, TF over GST control); in the experiment with ERG it was 1.32 fold enrichment (6-mer frequency, TF over GST control); with ELF1, 1.33 fold enrichment (6-mer frequency, TF over GST control); in the experiment with EHF, 1.27 fold enrichment (6-mer frequency, TF over GST control). Moreover, the binding signal with SPI1 was 1.3 fold enrichment (6-mer frequency, TF over GST control); with SPIB, 1.16 fold enrichment (6-mer frequency, TF over GST control); with ELK3, 1.29 fold enrichment (6-mer frequency, TF over GST control).

For the sequence CTGATT, the binding signal in the experiment with FLI1 was 1.18 fold enrichment (6-mer frequency, TF over GST control); with ELK1, 1.21 fold enrichment (6-mer frequency, TF over GST control); with GABPA, 1.14 fold enrichment (6-mer frequency, TF over GST control); in the experiment with ERG, 1.2 fold enrichment (6-mer frequency, TF over GST control); with ELF1, 1.22 fold enrichment (6-mer frequency, TF over GST control); with EHF, 1.22 fold enrichment (6-mer frequency, TF over GST control). Moreover, the binding signal was 1.09 fold enrichment (6-mer frequency, TF over GST control) with SPI1; 1.21 fold enrichment (6-mer frequency, TF over GST control) in the experiment with SPIB; 1.21 fold enrichment (6-mer frequency, TF over GST control) with ELK3.

Consider AGCTTT, for which the binding signal with FLI1 is 1.21 fold enrichment (6-mer frequency, TF over GST control); with ELK1, 1.2 fold enrichment (6-mer frequency, TF over GST control); with GABPA, 1.13 fold enrichment (6-mer frequency, TF over GST control); with ERG it was 1.12 fold enrichment (6-mer frequency, TF over GST control); in the experiment with ELF1 it was 1.2 fold enrichment (6-mer frequency, TF over GST control); with EHF, 1.11 fold enrichment (6-mer frequency, TF over GST control). Also, the binding signal in the experiment with SPI1 was 1.16 fold enrichment (6-mer frequency, TF over GST control); with SPIB, 1.04 fold enrichment (6-mer frequency, TF over GST control); with ELK3, 1.13 fold enrichment (6-mer frequency, TF over GST control).

Consider TATGGA, for which the binding signal was 1.07 fold enrichment (6-mer frequency, TF over GST control) in the experiment with FLI1; 1.13 fold enrichment (6-mer frequency, TF over GST control) with ELK1; 1.09 fold enrichment (6-mer frequency, TF over GST control) with GABPA; 1.15 fold enrichment (6-mer frequency, TF over GST control) with ERG; 1.06 fold enrichment (6-mer frequency, TF over GST control) with ELF1; 1.26 fold enrichment (6-mer frequency, TF over GST control) in the experiment with EHF. Further, the binding signal in the experiment with SPI1 is 1.07 fold enrichment (6-mer frequency, TF over GST control); with SPIB, 1.17 fold enrichment (6-mer frequency, TF over GST control); in the experiment with ELK3 it was 1.12 fold enrichment (6-mer frequency, TF over GST control).

In the case of CCGACC, the binding signal was 1.66 fold enrichment (6-mer frequency, TF over GST control) in the experiment with FLI1; 1.59 fold enrichment (6-mer frequency, TF over GST control) with ELK1; 1.65 fold enrichment (6-mer frequency, TF over GST control) with GABPA; 1.55 fold enrichment (6-mer frequency, TF over GST control) in the experiment with ERG; 1.47 fold enrichment (6-mer frequency, TF over GST control) with ELF1; 1.44 fold enrichment (6-mer frequency, TF over GST control) in the experiment with EHF. The binding signal with SPI1 was 1.42 fold enrichment (6-mer frequency, TF over GST control); with SPIB, 1.57 fold enrichment (6-mer frequency, TF over GST control); in the experiment with ELK3 it was 1.8 fold enrichment (6-mer frequency, TF over GST control).

With TTCGCC, the binding signal in the experiment with FLI1 is 1.26 fold enrichment (6-mer frequency, TF over GST control); with ELK1, 1.28 fold enrichment (6-mer frequency, TF over GST control); with GABPA, 1.2 fold enrichment (6-mer frequency, TF over GST control); with ERG, 1.15 fold enrichment (6-mer frequency, TF over GST control); in the experiment with ELF1 it was 1.15 fold enrichment (6-mer frequency, TF over GST control); with EHF it was 1.11 fold enrichment (6-mer frequency, TF over GST control). Also, the binding signal with SPI1 is 1.1 fold enrichment (6-mer frequency, TF over GST control); with SPIB, 1.14 fold enrichment (6-mer frequency, TF over GST control); with ELK3, 1.08 fold enrichment (6-mer frequency, TF over GST control).

In the case of CTGCAA, the binding signal was 1.29 fold enrichment (6-mer frequency, TF over GST control) with FLI1; 1.3 fold enrichment (6-mer frequency, TF over GST control) in the experiment with ELK1; 1.2 fold enrichment (6-mer frequency, TF over GST control) in the experiment with GABPA; 1.23 fold enrichment (6-mer frequency, TF over GST control) with ERG; 1.36 fold enrichment (6-mer frequency, TF over GST control) with ELF1; 1.2 fold enrichment (6-mer frequency, TF over GST control) with EHF. Besides, the binding signal was 1.31 fold enrichment (6-mer frequency, TF over GST control) with SPI1; 1.27 fold enrichment (6-mer frequency, TF over GST control) with SPIB; 1.33 fold enrichment (6-mer frequency, TF over GST control) with ELK3.

As for TCGACT, the binding signal with FLI1 is 1.33 fold enrichment (6-mer frequency, TF over GST control); in the experiment with ELK1, 1.34 fold enrichment (6-mer frequency, TF over GST control); in the experiment with GABPA, 1.3 fold enrichment (6-mer frequency, TF over GST control); with ERG it was 1.35 fold enrichment (6-mer frequency, TF over GST control); in the experiment with ELF1, 1.43 fold enrichment (6-mer frequency, TF over GST control); with EHF, 1.39 fold enrichment (6-mer frequency, TF over GST control). The binding signal with SPI1 is 1.42 fold enrichment (6-mer frequency, TF over GST control); with SPIB, 1.39 fold enrichment (6-mer frequency, TF over GST control); in the experiment with ELK3, 1.47 fold enrichment (6-mer frequency, TF over GST control).
